Shown are actives, neighbours in structure and some others; about 10% of the full set was active somewhere.
L3MBTL1 inh = blocks human L3MBTL1 | hit rate 0.66% among 230,000 | Potency, µM (top dose mostly 57.1 µM), for inactives: at the highest dose activity, negative = inhibition, actives largely listed as inhibitors | AlphaScreen L3MBTL1–H3K9me1 peptide binding | Q9Y468; also: % is scaled to controls: 0 for no effect and ±100 for the full control effect; nearly all actives have a fitted effect of over 60% in size
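First, the protein-peptide complex forms for 30 min at room temperature (L3MBTL1 50 nM, biotinylated H3K9me1 peptide 75 nM). Next, compounds are pin-transferred and incubated 30 min. Finally, AlphaScreen beads are added and read after 30 min.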
JMJD2A Tudor inh = JMJD2A Tudor domain (human) inhibition | O75164 | AlphaScreen JMJD2A-Tudor / H3K4me3 peptide binding | Potency, µM (series often up to 114 µM), inactives show top-dose activity change, negative = inhibition, actives largely listed as inhibitors | hit rate 4.4% among 390,000; also: % is scaled to controls: 0 for no effect and ±100 for the full control effect; nearly all actives have a fitted effect of over 50% in size
G9a block = blocks human histone lysine methyltransferase G9a; Q96KQ7; Potency, µM (doses to about 102 µM), for the others: at the highest dose activity, negative = inhibition, usual class: inhibitors; G9a H3K9 monomethylation, AlphaScreen, 2 h; hit rate 8.8% among 350,000; also: % is scaled to controls: 0 for no effect and ±100 for the full control effect; nearly all actives have a fitted effect of over 75% in size
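Using a bead-based AlphaScreen, monomethylated H3K9 product from 2 h room-temperature reactions (G9a 20 nM, peptide 500 nM, SAM 20 uM) was detected with 0.5 ug/mL rabbit anti-H3K9me1 antibody.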
BAZ2B inh = blocks human BAZ2B; Q9UIF8; AlphaScreen BAZ2B-H3K14Ac peptide displacement; Potency, µM (highest dose often 114 µM), without a hit: at the top dose activity change, negative = inhibition, hits mostly inhibitors; hit rate 4.4% among 360,000; also: % is scaled to controls: 0 for no effect and ±100 for the full control effect; nearly all actives have a fitted effect of over 60% in size
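AlphaScreen displacement: compounds (up to 110uM) incubated 30 min at room temperature with a preformed 50 nM BAZ2B/50 nM biotinylated H3K14Ac peptide complex in PBS pH 7.4 with Tween-20. Donor and acceptor beads at 10 ug/mL final added, 20 min light-protected before reading.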
HP1b binding inh = HP1-beta chromodomain-methylated histone interaction inhibition; Potency, µM (doses to about 114 µM), inactives show at the highest dose activity change, negative = inhibition, most hits filed as inhibitors; hit rate 0.56% among 390,000; AlphaScreen HP1-beta / biotin-H3K9me3 peptide binding; also: nearly all actives have a fitted effect of over 70% in size
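Compound inhibition of the preformed complex between 50 nM HP1-beta and 50 nM biotinylated H3K9me3 peptide was read by AlphaScreen. Buffer was PBS pH 7.4 with 0.01% Tween-20. Incubations ran 30 min at room temperature, with 10 ug/mL donor/acceptor beads.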
GLS inh = glutaminase GLS (human) inhibition; O94925; GLS enzymatic activity, qHTS titration; Potency, µM (series often up to 45.5 µM), for inactives: at the top dose activity change, negative = inhibition, hits mostly inhibitors; hit rate 0.21% among 410,000; AID 624170; also: % is scaled to controls: 0 for no effect and ±100 for the full control effect
Target sequence (O94925 whole entry, looked up): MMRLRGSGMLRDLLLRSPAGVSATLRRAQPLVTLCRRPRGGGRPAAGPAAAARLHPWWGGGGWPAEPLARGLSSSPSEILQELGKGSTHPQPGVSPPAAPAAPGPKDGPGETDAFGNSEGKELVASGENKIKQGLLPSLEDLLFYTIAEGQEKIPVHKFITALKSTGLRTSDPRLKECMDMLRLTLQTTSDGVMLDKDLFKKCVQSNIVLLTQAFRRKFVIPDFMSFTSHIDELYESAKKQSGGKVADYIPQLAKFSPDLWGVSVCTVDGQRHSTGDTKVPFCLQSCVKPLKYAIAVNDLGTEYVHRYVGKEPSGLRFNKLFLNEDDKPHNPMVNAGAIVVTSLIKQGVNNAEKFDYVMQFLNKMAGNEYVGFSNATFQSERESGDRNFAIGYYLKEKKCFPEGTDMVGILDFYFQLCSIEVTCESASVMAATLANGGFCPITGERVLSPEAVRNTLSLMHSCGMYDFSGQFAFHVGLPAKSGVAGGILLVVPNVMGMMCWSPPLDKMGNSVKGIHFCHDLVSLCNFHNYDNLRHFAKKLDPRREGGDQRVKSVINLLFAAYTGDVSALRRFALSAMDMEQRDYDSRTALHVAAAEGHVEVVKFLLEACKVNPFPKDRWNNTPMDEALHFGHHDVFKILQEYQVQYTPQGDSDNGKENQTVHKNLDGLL
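hKGA in 45 mM KH2PO4 (pH 8.2), 0.02% Tween-20 with compound, then 1mM L-Glutamine (stock as added) plus glutamate oxidase/HRP/Amplex red coupling mix. Fluorescence read initially and after 30 min at RT; signal change reflects glutamate formation.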
The depositor's hits bear a star; ? = inconclusive; / = not tested or not shown; [ ] = another dose, or the depositor's remark. Calls follow the shape of the dose curve; as a rule, active = well fitted curve in the direction sought with a large enough effect; inconclusive = small, poorly fitted or top-dose-only effect, or another doubt; inactive = no such curve, though single readings can be large; an effect the other way counts as inactive or inconclusive. Potency is read from the fitted curve at half-maximal effect.

SMILES	L3MBTL1 inh	JMJD2A Tudor inh	G9a block	BAZ2B inh	HP1b binding inh	GLS inh
COc1ccc(S(=O)(=O)/N=C2/NC(=O)/C(=C\c3ccco3)S2)cc1	?	-25%	8.9µM*	?	6%	18%
COc1ccc(CCCc2n[nH]c(=S)o2)cc1	/	-12%	?	?	29%	11%
CCSc1ccccc1C(=O)NCCCn1ccnc1	0%	-31%	20µM*	3%	29%	-7%
COc1ccc(NC(=S)Nc2ccc(OC)cc2OC)c(OC)c1	-10%	-6%	4µM*	-13%	-10%	14%
COc1ccc(N2CCN(C(=O)CCC(=O)c3cc(C)sc3C)CC2)cc1	-1%	?	50µM*	?	-10%	21%
CCn1c(C(=O)N2CCC(C(=O)N3CCN(c4cc(C)ccc4C)CC3)CC2)cc2sccc21	/	22µM*	?	22µM*	?	0%
Cc1nc(SCC(=O)Nc2ccccc2Cl)cc(-c2ccccc2)n1	/	-14%	15%[59 µM]	6%	15%	8%
CCc1cc(C(=O)Nc2sc(C)c(CC)c2C#N)no1	/	0%	2.5µM*	0%	-10%	1%
Cc1ccc(C)n1-c1ccc(C(=O)NN)cc1	11%	50µM*	45%[59 µM]	8%	11%	?
COCCn1c(SCC(=O)NCC2CCCO2)nc2c(c1=O)SCC2 (stereo not given)	/	89µM*	25%	-19%	27%	-1%
CCOc1ccccc1C1C(C#N)=C(N)Oc2cc(C)n(C)c(=O)c21 (stereo not given)	1%	-14%	-8%[59 µM]	8%	20%	24%
COc1ccc(S(=O)(=O)NC2CCN(C#N)CC2)cc1	/	-3%	/	/	/	/
CNc1nc(Cl)nc(Nc2ccccc2)n1	3%	-6%	-39%	/	48%	1%
Cc1nn(C)cc1CN(C)C(=O)c1ccc(OC2CCN(Cc3ccccn3)CC2)cc1	/	56µM*	?	?	29%	7%
CCc1nnc(NC(=O)c2ccc(Cl)nc2)s1	-2%	-11%	?	-27%	24%	4%
CCOC(=O)N1CCC(NC(=O)c2cnn(-c3ccc(F)cc3)c2-n2cccc2)CC1	/	9%	6%[59 µM]	-5%	43%	8%
CC(C)(C)NS(=O)(=O)c1ccc2[nH]c3c(c2c1)CCCCC3	/	?	71µM*	45µM*	?	10%
COc1ccc(CCNC(=O)CSCc2ccc([N+](=O)[O-])cc2)cc1OC	3%	20µM*	5%	-6%	?	?
Cc1ccc(C)c(N2CCN(c3cc(C)nc4c(-c5ccc(Cl)cc5)c(C)nn34)CC2)c1	/	6%	53%[59 µM]	0%	52%	5%
Cn1c(=O)c2ncn(CC(=O)Nc3ccc(N4CCOCC4)cc3)c2n(C)c1=O	/	-6%	14µM*	-4%	12%	49%
Cn1cc(-c2nc3cnc(N4CCNCC4)nc3n(C)c2=O)c2ccccc21	/	/	0%[0.501 µM]	/	/	/
COc1ccc(-c2cc(C(F)F)n3ncc(C(=O)N4CCc5ccccc54)c3n2)cc1	-14%	20µM*	/	?	?	?
Cc1ccc2nc(Cl)c3cc(C(=O)NC4CCCCC4)sc3c2c1	/	-10%	5%[59 µM]	-9%	28%	-2%
O=C(c1cccc(Cl)c1)N1CCC(N2CCC(C(=O)N3CCCC3)CC2)CC1	/	3%	76%[59 µM]	-9%	29%	-13%
CN(Cc1nccs1)C(=O)c1ccc(OC2CCN(Cc3ccccn3)CC2)cc1	/	-5%	/	-12%	16%	0%
SMILES	L3MBTL1 inh	JMJD2A Tudor inh	G9a block	BAZ2B inh	HP1b binding inh	GLS inh
Cc1nc2ccccc2n1CCc1nc2c3ccccc3nc(SCc3ccc(C#N)cc3)n2n1	/	-7%	7%[59 µM]	-2%	38%	-7%
Brc1cccc(CN2CCCCCC2)c1	-3%	20µM*	25µM*	?	?	9%
Cc1cc2nc(-c3cccc(NC(=O)CSc4ccc(Cl)cc4)c3)oc2cc1C	/	-3%	-1%[59 µM]	-15%	55%	-3%
COc1cc(/C=N/Nc2cc(C)nc(N)n2)ccc1O	/	-7%	14%	-12%	29%	10µM*
Cc1ccc(N2NC(C)(c3cccs3)NC2=S)cc1 (stereo not given)	-6%	?	8.9µM*	?	-23%	15%
CCOC(=O)c1cc(S(=O)(=O)Nc2cc(C)c(Cl)cc2OC)[nH]n1	/	?	14µM*	-34%	1%[57 µM]	31%
Cc1cc(OCC(=O)Nc2ccncc2)ccc1Cl	0%	-17%	/	?	45%	2%
c1cncc(-c2nc(NCC3CCCO3)c3ccccc3n2)c1 (stereo not given)	/	2%	-6%	9%	29%	7%
Cc1nnc(C)c2c(C)n(-c3ccc(Cl)c(N)c3)c(C)c12	/	?	56µM*	-33%	-9%	-10%
Cn1ncc(S(=O)(=O)Cc2ccccc2)c(Br)c1=O	/	/	1.5µM*	/	/	/
c1ccc(NN=C2c3ccccc3-c3ccccc32)cc1	/	-27%	/	/	3%	-10%
COc1ccc(N/N=C(/C)c2cnnc(-c3ccccc3)n2)cc1	-3%	79µM*	1.4µM*	-38%	-13%	8%
COc1ccccc1C1NC(c2ccc3c(c2)OCO3)=CC(c2ccccc2O)N1 (stereo not given)	/	-9%[57.1 µM]	/	/	2%[57 µM]	/
COc1ccc(CCNCC(=O)Nc2c(C)cc(C)cc2C)cc1OC	1%	-9%	/	6%	87%	3%
COc1ccc(N2CCN(C(=O)c3cn(CC(C)C)c(=O)c4c3c3ccccc3n4C)CC2)cc1	/	35µM*	?	25µM*	?	24%
COc1cccc(N2CCN(S(=O)(=O)c3cccc4nsnc34)CC2)c1	/	-26%	56µM*	-37%	17%	3%

High-throughput results as filed in PubChem BioAssay.
